Measured values taken from PubChem BioAssay.
Active and inactive are the calls of the source.

Assays:
[1] = A549 cell viability effects, profiling panel, calcein-AM fluorescence, 48 h, basal (AID 1162); conditions: higher = more signal; also: test concentration not given here
[2] = adipocyte viability effects, profiling panel, cell-based, 3T3-L1 adipocytes, calcein-AM fluorescence, 48 h, basal (AID 1163); conditions: 3T3-L1 adipocytes viability, higher = more signal; also: test concentration not given here
[3] = HepG2 cell viability effects, profiling panel, calcein-AM fluorescence, 48 h, basal (AID 1164); conditions: higher = more signal; also: test concentration not given here
[4] = MM1S cell viability effects, profiling panel, calcein-AM fluorescence, 48 h, basal (AID 1165); conditions: higher = more signal;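 also: viability of MM1S multiple myeloma cells under basal unstimulated conditions; test concentration not given here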
[5] = basal RPMI8226 viability, no added stimulus, profiling panel, cell-based, calcein-AM fluorescence, 48 h, PK04 Diversity Set (AID 1166); conditions: RPMI8226 myeloma viability, higher = more signal;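 also: cells grown under basal conditions without added stimulus; test concentration not given here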
[6] = basal HepG2 mitochondrial membrane potential changes, profiling panel, cell-based, JC-1 fluorescence, 24 h, 100 nL compound (AID 1167); conditions: higher = more signal; also: test concentration not given here
[7] = basal 3T3-L1 adipocyte mitochondrial potential changes, profiling panel, cell-based, JC-1 fluorescence, 3T3-L1 adipocytes, 24 h, 100 nL compound (AID 1168); conditions: JC-1 mitochondrial fluorescence, higher = more signal, called active from +8 up or from −8 down; also: test concentration not given here
[8] = basal RPMI8226 mitochondrial membrane potential changes, profiling panel, cell-based, JC-1 fluorescence, 24 h, 100 nL compound (AID 1169); conditions: RPMI8226 myeloma, JC-1 mitochondrial potential fluorescence, higher = more signal; also: test concentration not given here
[9] = basal MM1S mitochondrial membrane potential changes, profiling panel, cell-based, JC-1 fluorescence, 24 h, 100 nL compound (AID 1170); conditions: higher = more signal; also: test concentration not given here
[10] = A549 lung cancer cell viability effects, profiling panel, resazurin fluorescence, 24 h, PK04 Diversity Set (AID 1171); conditions: higher = more signal, called active from +8 up or from −8 down; also: test concentration not given here
[11] = HepG2 liver cancer cell viability effects, profiling panel, resazurin fluorescence, 24 h, PK04 Diversity Set (AID 1172); conditions: higher = more signal; also: test concentration not given here
[12] = basal S. cerevisiae growth modulation, no modifier, primary screen, OD600, strain BY4716, 24 h, basal condition (AID 1173); conditions: OD600, 24 h, higher = more signal, called active from +8 up or from −8 down
[13] = MM1S myeloma cell viability, profiling panel, resazurin fluorescence, basal, 24 h, PK04 Diversity Set (AID 1174); conditions: higher = more signal, called active from +8 up or from −8 down;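 also: MM1S multiple myeloma cell line; test concentration not given here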
[14] = target: Dihydroorotate dehydrogenase (quinone), mitochondrial (Plasmodium falciparum (isolate 3D7)) (UniProt Q08210); experiment: PfDHODH enzyme inhibitors, primary screen, biochemical, C-terminal His tag, absorbance 600 nm (AID 1175); conditions: DCIP absorbance 600 nm, higher = more signal, called active from +8 up or from −8 down;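 also: recombinant parasite enzyme with a five histidine tag at its C terminus; test concentration not given here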
Dihydroorotate dehydrogenase (quinone), mitochondrial (Plasmodium falciparum (isolate 3D7)), sequence (Q08210 whole entry, looked up): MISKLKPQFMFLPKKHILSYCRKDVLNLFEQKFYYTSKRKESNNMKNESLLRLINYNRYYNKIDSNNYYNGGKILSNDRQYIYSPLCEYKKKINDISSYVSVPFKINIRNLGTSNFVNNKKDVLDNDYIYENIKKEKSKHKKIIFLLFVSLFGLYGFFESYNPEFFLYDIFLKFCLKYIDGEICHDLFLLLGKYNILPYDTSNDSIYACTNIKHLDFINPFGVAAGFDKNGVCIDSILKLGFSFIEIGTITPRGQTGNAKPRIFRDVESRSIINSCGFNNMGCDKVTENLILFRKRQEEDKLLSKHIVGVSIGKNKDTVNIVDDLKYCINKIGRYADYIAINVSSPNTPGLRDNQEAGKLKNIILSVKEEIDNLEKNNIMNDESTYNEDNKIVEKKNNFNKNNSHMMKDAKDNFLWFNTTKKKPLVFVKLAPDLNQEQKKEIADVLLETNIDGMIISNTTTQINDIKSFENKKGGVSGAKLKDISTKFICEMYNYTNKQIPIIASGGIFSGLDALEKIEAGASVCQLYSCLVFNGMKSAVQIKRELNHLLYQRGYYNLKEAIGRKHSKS

[15] = S. cerevisiae RM11-1a growth modifiers, primary screen, strain RM11-1a, OD600, basal, 24 h (AID 1177); conditions: OD600, 24 h, higher = more signal, called active from +8 up or from −8 down;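 also: cultures grown under basal conditions with no added stressor; test concentration not given here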
[16] = E. coli acrAB mutant growth effects, primary screen, E. coli filamentation inducers, strain DRC39, OD650, 24 h (AID 1178); conditions: higher = more signal, called active from +8 up or from −8 down;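 also: growth measured as culture turbidity by optical density at 650 nm; test concentration not given here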
[17] = E. coli acrAB mutant growth effects, primary screen, E. coli filamentation inducers, strain DRC39, OD650, 48 h (AID 1179);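 also: screen aims at cell division blockers that make cells filament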; conditions: E. coli DRC39 delta-acrAB growth, higher = more signal, called active from +8 up or from −8 down
[18] = RPMI8226 myeloma cell viability, profiling panel, resazurin fluorescence, basal, 24 h, PK04 Diversity Set (AID 1180); conditions: higher = more signal;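 also: RPMI8826 multiple myeloma cell line at 5000 cells per well; test concentration not given here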
[19] = target: E3 ubiquitin-protein ligase XIAP (Homo sapiens) (UniProt P98170); experiment: XIAP binders, primary screen, biophysical, small-molecule microarray, fluorescence 635 nm (AID 1181); conditions: small-molecule microarray binding, higher = more signal;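 also: score merges 667 nm emission and signal to noise over triplicate slides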
E3 ubiquitin-protein ligase XIAP (Homo sapiens), sequence (P98170 whole entry, looked up): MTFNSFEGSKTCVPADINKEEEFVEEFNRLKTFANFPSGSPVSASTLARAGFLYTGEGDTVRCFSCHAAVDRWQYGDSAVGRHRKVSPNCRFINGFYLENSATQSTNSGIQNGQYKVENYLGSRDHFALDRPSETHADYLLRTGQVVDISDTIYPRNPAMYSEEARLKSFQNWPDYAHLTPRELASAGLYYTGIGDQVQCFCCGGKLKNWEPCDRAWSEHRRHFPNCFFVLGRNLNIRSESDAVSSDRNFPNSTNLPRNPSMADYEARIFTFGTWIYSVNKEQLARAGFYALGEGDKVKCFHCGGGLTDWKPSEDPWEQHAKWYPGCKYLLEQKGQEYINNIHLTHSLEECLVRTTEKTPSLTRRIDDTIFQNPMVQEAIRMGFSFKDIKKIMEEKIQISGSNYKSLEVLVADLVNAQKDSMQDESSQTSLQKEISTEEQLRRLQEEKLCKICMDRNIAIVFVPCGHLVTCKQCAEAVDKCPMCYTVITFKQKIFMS

SMILES | z-score [1] | z-score [2] | z-score [3] | z-score [4] | z-score [5] | z-score [6] | z-score [7] | z-score [8] | z-score [9] | z-score [10] | z-score [11] | z-score [12] | z-score [13] | composite z-score [14] | z-score [15] | z-score [16] | z-score [17] | z-score [18] | composite z-score [19]
COC(=O)C1=C(C)N(Cc2ccccc2)c2c(C(=O)OC)c(C(=O)OC)c(C(=O)OC)c(=O)n2[C@@H]1c1ccccc1 | 0.943 | 0.338 | 0.244 | 0.24 | 0.327 | 1.12 | 0.633 (inactive) | -0.281 | -0.0899 | 0.524 (inactive) | 1.23 | -1.71 (inactive) | -0.364 (inactive) | 0.295 (inactive) | -1.05 (inactive) | -0.0311 (inactive) | 0.0198 (inactive) | 0.512 | -0.0841
COCCOC(=O)N1C(=O)[C@@]2(c3cc(C#CCNC(N)=O)ccc31)[C@H](c1ccc(OCCO)cc1)N1[C@H](c3ccccc3)[C@H](c3ccccc3)OC(=O)[C@H]1[C@@H]2C(=O)N1CCCCCCC1 | 0.118 | 1.97 | -0.164 | -0.115 | 0.269 | -0.411 | -3.07 (inactive) | -0.659 | -1.11 | 0.643 (inactive) | 0.377 | 1.52 (inactive) | 1.2 (inactive) | 0.0238 (inactive) | 2 (inactive) | -0.132 (inactive) | 0.538 (inactive) | 1.41 | -0.0559
C=C(COC)/C(=C/C[C@H](OC(C)=O)c1ccc(OCCO)cc1)c1cnc2ccccc2c1 | 0.373 | 1.18 | -0.141 | -1.53 | 1.07 | 2.07 | 1.2 (inactive) | 0.23 | 0.278 | 0.715 (inactive) | 0.807 | -0.229 (inactive) | 1.03 (inactive) | -2.82 (inactive) | 1.65 (inactive) | 1.2 (inactive) | 0.805 (inactive) | 1.03 | -0.102
O=C1c2ccccc2[C@](Cc2ccccc2I)(C(=O)NCC(F)(F)F)[C@H](c2ccc(CO)cc2)N1Cc1ccccc1C(F)(F)F | 0.187 | 1.31 | -0.529 | -2.72 | -2.27 | 0.535 | -0.225 (inactive) | -0.248 | 0.415 | 1.32 (inactive) | 0.226 | -1.29 (inactive) | 1.13 (inactive) | -0.449 (inactive) | -0.719 (inactive) | 0.775 (inactive) | 0.23 (inactive) | 1.69 | -0.174
Cc1ccc(S(=O)(=O)N[C@H]2COC(=O)CC=C[C@H](C)COC(=O)N[C@@H](C)C(=O)CC=C[C@@H]2C)cc1 | -0.235 | 0.538 | 0.984 | 0.399 | -0.558 | 1.27 | 0.946 (inactive) | -0.614 | 0.809 | 0.333 (inactive) | 0.115 | -0.949 (inactive) | 1.71 (inactive) | 0.32 (inactive) | -0.698 (inactive) | 0.583 (inactive) | 0.286 (inactive) | 1.06 | -0.0282
C=CCNC(=O)[C@H]1[C@@H]2C(=O)O[C@@H](c3ccccc3)[C@@H](c3ccccc3)N2[C@@H](c2ccccc2OCCO)[C@]12C(=O)N(C(=O)OCCOC)c1ccc(C#CCNC(N)=O)cc12 | 0.883 | 1.68 | -0.127 | -1.13 | -0.66 | 0.208 | 1.39 (inactive) | -0.711 | -0.616 | 1.13 (inactive) | 0.834 | 0.338 (inactive) | 1.71 (inactive) | -1.11 (inactive) | 1.04 (inactive) | 0.845 (inactive) | 1.06 (inactive) | 1.72 | -0.23
C=C(COC)/C(=C/C[C@@H](OC(=O)c1ccncc1)c1ccc(OCCO)cc1)c1cc(C(=O)OC)ccc1OC | 1.13 | 1.51 | 0.183 | -0.312 | 0.93 | 2.48 | 1.79 (inactive) | 0.116 | 0.487 | 1.6 (inactive) | 0.789 | -2.19 (inactive) | 1.36 (inactive) | -1.32 (inactive) | -2.6 (inactive) | 2.65 (inactive) | 1.79 (inactive) | 1.16 | -0.103
C=CC[C@@]1(C(=O)N2CCOCC2)N=C(c2ccc(OCCCO)cc2)O[C@@H]1c1ccccc1 | 0.429 | 1.9 | -0.55 | -0.0274 | -0.624 | 0.13 | 1.09 (inactive) | -0.357 | 0.216 | 1.85 (inactive) | 0.781 | -1.69 (inactive) | 1.1 (inactive) | 0.702 (inactive) | 1.45 (inactive) | 0.788 (inactive) | -0.0676 (inactive) | 1.02 | -0.167
CO[C@H]1COC(=O)[C@H](C)NC(=O)CC=C[C@@H](C)[C@H](NS(=O)(=O)c2ccc(C)cc2)COC(=O)[C@@H](OCc2ccccc2)C=C[C@@H]1C | 0.0987 | 0.901 | 0.0331 | -0.31 | 0.102 | 1.04 | 0.315 (inactive) | -0.729 | 1.02 | 0.559 (inactive) | 0.618 | 0.156 (inactive) | 1.03 (inactive) | 0.604 (inactive) | 1.25 (inactive) | 0.292 (inactive) | 0.104 (inactive) | 0.775 | -0.0123
CCC(=O)[C@]12O[C@@]3([C@@H]4C(=O)OCC[C@@H]41)N(Cc1ccccc1)C(C)=C(C(=O)OC)[C@@H](c1ccccc1)N3C2=O | 0.997 | 0.873 | -0.356 | 0.0552 | 1.08 | 0.499 | 0.995 (inactive) | -0.752 | -0.226 | 0.26 (inactive) | 0.859 | -2.74 (inactive) | 0.83 (inactive) | 0.0379 (inactive) | -0.704 (inactive) | -0.101 (inactive) | -0.0892 (inactive) | 0.95 | 0.0289
CC(C)CN1C(=O)[C@@]2(Cc3ccccc31)c1ccccc1C(=O)N(C1CCCCC1)[C@H]2c1ccc(CO)cc1 | 0.572 | 1.86 | 0.502 | 0.845 | -0.0832 | -0.178 | 0.938 (inactive) | -0.6 | 0.00808 | 0.148 (inactive) | 0.0515 | -1.91 (inactive) | 1.05 (inactive) | -2.88 (inactive) | -1.12 (inactive) | 0.164 (inactive) | 0.464 (inactive) | 1.21 | 0.377
[N-]=[N+]=NCc1ccccc1C[C@@]1(C(=O)N2CCOCC2)N=C(c2ccc(OCCCO)cc2)O[C@@H]1c1ccccc1N=[N+]=[N-] | -0.884 | 0.913 | -0.848 | -2.19 | -2.3 | 0.944 | 1.11 (inactive) | -0.982 | -0.891 | -1.75 (inactive) | 0.164 | -1.37 (inactive) | -1.22 (inactive) | 0.503 (inactive) | 1.12 (inactive) | 2.06 (inactive) | 0.612 (inactive) | -1.62 | 0.152
CO[C@@H]1COC(=O)[C@H](COCc2ccccc2)NC(=O)CC=C[C@@H](C)[C@H](OC)COC(=O)[C@H](COCc2ccccc2)NC(=O)CC=C[C@H]1C | 0.404 | 0.67 | -0.0841 | 0.0234 | 0.711 | 0.849 | 1 (inactive) | 0.525 | 0.178 | 0.296 (inactive) | 0.784 | -0.173 (inactive) | 1.28 (inactive) | 0.946 (inactive) | 0.371 (inactive) | 2.23 (inactive) | -0.0924 (inactive) | 0.415 | 0.378
CO[C@H]1COC(=O)[C@@H](C)NC(=O)CC=C[C@@H](C)[C@H](OC)COC(=O)CC=C[C@@H]1C | 0.606 | 0.518 | 0.468 | 0.377 | 0.771 | 1.44 | 1.86 (inactive) | -0.0629 | 1.06 | 0.775 (inactive) | 1.16 | -2.42 (inactive) | 0.563 (inactive) | -0.336 (inactive) | -2.65 (inactive) | 1.03 (inactive) | 0.505 (inactive) | 0.477 | -0.271
C=CC[C@]1(C(=O)O)N=C(c2ccc(OCCCO)cc2)O[C@H]1c1ccccc1 | 0.0248 | 1.88 | 0.0696 | -0.394 | -0.512 | 0.801 | 0.0186 (inactive) | -0.755 | 1.29 | 0.692 (inactive) | 0.734 | -2.31 (inactive) | 1.63 (inactive) | 1.51 (inactive) | 0.344 (inactive) | 2.94 (inactive) | 1.25 (inactive) | 1.77 | 0.109
CC(C)[Si]1(C(C)C)O[C@@H](c2ccccc2)c2cc(C3CC3)nc(-c3ccc(Oc4ccccc4)cc3)c21 | -0.654 | 1.31 | 0.0626 | -0.964 | 0.391 | 0.484 | 0.924 (inactive) | 0.38 | 0.484 | 1.6 (inactive) | 1.08 | -0.225 (inactive) | 1.35 (inactive) | 0.967 (inactive) | 1.15 (inactive) | 1.3 (inactive) | 0.734 (inactive) | 0.688 | -0.267
[N-]=[N+]=Nc1ccccc1C[C@@]1(C(=O)N2CCOCC2)N=C(c2ccc(OCCCO)cc2)O[C@@H]1c1ccccc1N=[N+]=[N-] | -0.71 | 0.271 | -1.19 | -3.45 | -4.53 | 0.925 | 1.98 (inactive) | -1.23 | -1.54 | -1.32 (inactive) | -0.133 | -2.54 (inactive) | -1.93 (inactive) | -0.489 (inactive) | 0.0278 (inactive) | 1.08 (inactive) | 0.115 (inactive) | -3.91 | -0.256
CC(C)N1CC=CC23O[C@@H]4/C=C\CCCOC(=O)C4[C@H]2C(=O)N(CCCCCO)[C@@H]3C1=O (some centres not stated) | 0.196 | 1.24 | 0.791 | 1.64 | 0.0268 | 0.446 | 1.31 (inactive) | -0.197 | 0.599 | 0.929 (inactive) | 0.46 | -1.08 (inactive) | 1.35 (inactive) | 0.623 (inactive) | -0.354 (inactive) | 1.26 (inactive) | 1.29 (inactive) | 1.13 | 0.973
